Measurements from PubChem BioAssay (NCI).
About 79,000 compounds went through this panel and 15% of them were active in at least one assay; those are over-represented in the sample as a whole. Unmarked numbers belong to inactive results. The source made the active and inactive calls. No stated cut-off is given here; in the data, active means growth inhibition above about 70%; inactive means the rest.

What was measured:
[1] = NCI Yeast Anticancer Drug Screen. Data for the rad50 strain (AID 155);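 further: 0% = growth of vehicle-only cultures of the same strain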; conditions: S. cerevisiae rad50 strain growth inhibition; at 50.0 µM; stronger effect = higher value
Summary of the method: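 Growth of the mutant yeast was measured after compound exposure and referenced to vehicle-treated cultures.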

[2] = NCI Yeast Anticancer Drug Screen. Data for the mec2-1 strain (AID 157); conditions: S. cerevisiae mec2-1 strain, at 50.0 µM, stronger effect = higher value
Summary of the method: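 Each compound was tested on mec2-1 yeast, a strain altered in DNA damage repair or cell cycle control. Growth inhibition is reported relative to vehicle.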

[3] = NCI Yeast Anticancer Drug Screen. Data for the sgs1 mgt1 strain (AID 161);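 further: 0% = growth of cultures given vehicle only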; conditions: S. cerevisiae sgs1 mgt1 strain, at 50.0 µM, stronger effect = higher value
Summary of the method: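 Mutant yeast exposed to compound; growth scored against vehicle-only wells.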

[4] = NCI Yeast Anticancer Drug Screen. Data for the cln2 rad14 strain (AID 165);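 further: 0% = growth equal to vehicle treated cultures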; conditions: S. cerevisiae cln2 rad14 strain, at 50.0 µM, stronger effect = higher value
Summary of the method: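 Test compounds were added to cln2 rad14 yeast cultures; inhibition of growth was then determined by comparison with vehicle treatment.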

[5] = NCI Yeast Anticancer Drug Screen. Data for the bub3 strain (AID 167); conditions: S. cerevisiae bub3 mutant strain, at 50.0 µM, stronger effect = higher value
Summary of the method: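 Whole-cell yeast assay. The mutant strain was incubated with compounds, and growth inhibition was determined by comparison with vehicle-treated cells.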

[6] = NCI Yeast Anticancer Drug Screen. Data for the mlh1 rad18 strain (AID 175); conditions: S. cerevisiae mlh1 rad18 strain growth inhibition; at 50.0 µM; stronger effect = higher value
Summary of the method: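 Inhibition values reflect reduced growth of mutant yeast versus vehicle-treated controls following compound exposure; the mutations affect DNA damage repair.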

Compound	growth inhibition [1]	growth inhibition [2] [%]	growth inhibition [3]	growth inhibition [4] [%]	growth inhibition [5] [%]	growth inhibition [6] [%]
COc1cccc(C2CC(C)(N3CCCC3)Oc3cc4c(cc32)OCO4)c1O (stereo unspecified)	7.5%	13.9	10%	13.8	28.6	-10.2
CCOC(=O)c1ccccc1C(=O)c1ccccc1O	-5.8%	-18	-1.6%	-0.45	-5.45	18.4
O=C(/C=C/NC(=O)OCc1ccccc1)OCc1ccccc1	9.35%	-5.5	-0.9%	17.1	3.55	0.95
CC(C)CCCC(C)C1CCC2C3CCC4CC(=O)/C(=C\O)CC4(C)C3CCC12C (stereo unspecified)	70.3% (active)	51.5	79.4% (active)	38.6	25.6	67.2
CCCCN1C[C@H](OC(=O)CCC)[C@@H](OC(=O)CCC)[C@H](OC(=O)CCC)[C@H]1COC(=O)CCC	-18.4%	-15.7	-11%	-5.3	-23.9	-15.7
O=C1/C(=C/c2ccccc2)SC(=S)N1C1c2ccccc2Oc2ccccc21	35.4%	14.6	53.8%	38.8	5.25	30.1
CC(C)OCCOCCO	7.65%	-10.5	-4.85%	-24.9	10.1	-1.2
O=C(O)/C=C/C(=O)Nc1cc(Cl)cc2c1-c1c(Cl)cc(Cl)cc1C2=O	30.9%	8.95	31.6%	-52.6	-4	4.25
CCOC(=O)C[C@@]1(C)C(=O)O[C@H](c2ccccc2)N1C(=O)c1ccccc1	13.2%	6.4	14.2%	29.9	11.8	15.1
CCCOC(C)OCCC#CCC(C)OC(=O)CC(Cl)(Cl)Cl (stereo unspecified)	-13.8%	-21.4	10.7%	-5.35	-16.1	-9.35
Cc1c[nH]c(=O)n(CC(=O)C2(O)CCC3C4CCC5=CC(=O)CCC5(C)C4CCC32C)c1=O (stereo unspecified)	5.25%	-4.45	-10.9%	13.2	-0.55	-1.35
O=C(/C=C/C=C/c1ccc2c(c1)OCO2)N1CCCCC1	-1.5%	-26.4	12.1%	-22.6	5.45	-22.7
Nc1nc(SCc2ccc(F)cc2)c2[nH]cnc2n1	16.8%	9.35	12.6%	-8.8	12.8	-21.9
CCCCCC(C)(O)CCC (stereo unspecified)	-5.9%	-6.65	3.65%	-3.45	6.9	-3.55
CC[N+](C)(CC)CCOC(C)=O	8.55%	-12.1	-5.95%	11.2	-6.5	8.3
Cc1cc(N=C2C=CC(=O)C=C2)ccc1O	40.5%	21.6	30.4%	10.2	15.9	25.6
CCCC(=O)C(N)Cc1ccc(O)cc1 (stereo unspecified)	-16.6%	-10.3	4.35%	-9.35	-16.1	-1.7
CC1CN(C(=O)C2CCCN(CCc3ccccc3)C2)CC(C)O1 (stereo unspecified)	25.4%	2.65	52.7%	14.8	2	22.7
CN(N=O)C(=O)NC(CCCCNC(=O)OCc1ccccc1)C(=O)OCc1ccccc1 (stereo unspecified)	5.95%	-10.1	-2.8%	-22.4	11.6	-11.2
CC1CC(O)CC(C)(C)C1.CC1CC(O)CC(C)(C)C1.CC1CC(O)CC(C)(C)C1.CC1CC(O)CC(C)(C)C1.[Ti] (stereo unspecified)	13.9%	-4.65	23.2%	15.1	32.5	31.9
NC(=O)Nc1ccc2ccccc2c1	8.8%	-9.75	1.65%	-3.95	-19.8	-5.25

Compound	growth inhibition [1]	growth inhibition [2] [%]	growth inhibition [3]	growth inhibition [4] [%]	growth inhibition [5] [%]	growth inhibition [6] [%]
C/C(=C\c1ccccc1)C(O)C(=O)c1nc2ccc([N+](=O)[O-])cc2[nH]c1=O (stereo unspecified)	-5.55%	-33.1	-11.4%	21.4	-26.4	14.5
O=[N+]([O-])c1ccc(OP2(Oc3ccc([N+](=O)[O-])cc3)=NP(Oc3ccc([N+](=O)[O-])cc3)(Oc3ccc([N+](=O)[O-])cc3)=NP(Oc3ccc([N+](=O)[O-])cc3)(Oc3ccc([N+](=O)[O-])cc3)=NP(Oc3ccc([N+](=O)[O-])cc3)(Oc3ccc([N+](=O)[O-])cc3)=N2)cc1	-4.5%	-7.9	-6.35%	-3.7	-1.65	-17.2
OCC(O)Cn1cnc2c(NO)ncnc21 (stereo unspecified)	-18.2%	-20.8	-8%	-15.2	4.85	11.1
CN(C)/N=C\c1ccc(C(=O)O)cc1	-4.35%	25.6	8.5%	-11.9	28.3	22.9
CC1CCOC2(CCCCC2)O1 (stereo unspecified)	-12.6%	-7.15	-8.85%	-32.9	-2.65	16.2
Cc1ccc(NC(=O)CSc2nnc(-c3ccc(N=Cc4ccc(Cl)cc4)cc3)o2)cc1	2.3%	-36.9	12.5%	-59.8	-15.8	18.6
c1ccc2[nH]cnc2c1	7.85%	-1.55	0.65%	-4.4	8.7	-46.8
CC(=O)/C=c1\[nH]/c(=C\C=C\c2ccccc2)c(=O)n1/C=C1\C(=O)Oc2ccccc2C1=O	-39.4%	7.1	4.6%	24.6	-18.1	-46
CCCNCCC(=O)Nc1ccccc1C(=O)OCC	3.15%	-18	0.2%	-43.1	29.3	-6.25
CCOc1ccc2nc(NC(=O)/C(CC(=O)CC(C3=C(O)c4ccccc4CC3=O)c3ccccc3)=N\O)sc2c1 (stereo unspecified)	-0.85%	-7	-12.6%	-18.6	-0.25	-20.1
COC(=O)/C=C(\C(=O)OC)C1=C(N2CCCC2)CC(C)(C)CC1=O	-7.8%	-14.9	-14.1%	-14.3	-14.3	-1.1
Cc1cc(OCc2ccc3ccccc3c2)ccc1Nc1cc(=O)[nH]c(=O)[nH]1	3.65%	33.6	18.6%	-4.55	33.6	24.4
COC(=O)c1ccccc1N(C)C(=O)c1cc(OC)c(OC)c(OC)c1	-27.4%	-37	-5.75%	-11.1	-19.4	-8.85
O=c1[nH]cnc2sc3c(c12)CCC3	30.6%	6.9	14.2%	13.4	3.1	1.55
O=C(O)c1cc2ccc(Cl)cc2c2cc(C(F)(F)F)ccc12	2.25%	27.8	27.2%	50.9	27.2	53.7
O=C1c2ccccc2C(=O)N1/N=C\c1ccc(O)cc1	6.8%	-3.6	7.6%	12.9	0.95	33.5
N=c1ccccn1CC(O)COc1ccccc1 (stereo unspecified)	-11.2%	-9.6	-1.6%	1.1	4.2	-5.8
CC(C)CC(O)CC(C)C	1.25%	-25.1	-0.75%	28.4	-15.3	19.8
CC(=O)CC1(O)C(=O)C(C(C)(C)C)=CC2(C(C)(C)C)OC12 (stereo unspecified)	2.25%	-13.1	-3.45%	-10.1	6.25	0.25
CC(C(=O)C(=O)Nc1ccc(Cl)cc1)C(=O)c1ccc(Cl)cc1 (stereo unspecified)	1.25%	-7.15	-2.85%	-14.9	5.15	-17.3
